Reference: PubChem BioAssay AID540364 (The Scripps Research Institute Molecular Screening Center, 2011)
Hit rate of the full screen: of about 360,000 compounds, about 2,000 (0.56%) were called active.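 The calls were made as follows: active = activation above the average of all compounds screened plus 3 SD, cutoff fixed separately per campaign (cut at about 7.5% in these data); inactive = the rest.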 Shown is part of a subset that was picked to be rich in actives.

Assay: GAA850 frataxin promoter reporter upregulation – cell-based, luciferase luminescence, HEK293 lucGAA850, primary screen (AID 540364);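 also: 0% = DMSO wells and 100% = 10 µM SAHA wells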
Conditions: HEK293 lucGAA850 FXN promoter luciferase reporter, 24 h; at 6 µM; active compounds read high; percent of 10 µM SAHA response
With COCCn1c(=NC(=O)c2ccccc2[N+](=O)[O-])sc2cc(S(C)(=O)=O)ccc21 the activation was 8.06% (active). With CCN(CC)CCN1C(=O)C2C(C(=O)Nc3ccc(Br)cc3)C3C=CC2(O3)C1C(=O)NC1CCCCC1 (configuration not stated) the activation was -1.41% (inactive). In the case of COc1ccc(/C=C/C(=O)c2c(O)cc(OC)cc2OC)cc1, the activation is reported as 1.23% (inactive). With COc1ccc(OC)c(NC(=O)c2cnn(-c3ccccc3Cl)c2NC(=O)c2ccco2)c1 the activation was 2.28% (inactive). With CCC1C(=O)c2ccccc2N(C)C1=O (configuration not stated) the activation was 0.11% (inactive). In the case of Cc1cccc(C)c1N1C(=O)CN(Cc2ccccc2)C1=S, the activation is reported as 2.98% (inactive). For CCN(CC)CCNC(=O)c1sc2ncn(CC(=O)Nc3ccc(C)c(Cl)c3)c(=O)c2c1C, the activation was 0.29% (inactive). With COc1cc(/C=N/Nc2nc3ccccc3s2)ccc1O the activation was 8.92% (active). For Cc1ccc(S(=O)(=O)N(CC(=O)N/N=C/c2ccc(F)cc2)c2cccc3cccnc23)cc1, the activation was -4.8% (inactive). In the case of CN(c1ccccc1)c1nc(N)c([N+](=O)[O-])c(NCc2ccco2)n1, the activation is reported as 6.64% (inactive). With Cc1cnc(C(=O)OCc2c(C)cc(C(C)(C)C)cc2C)cn1 the activation was 1.56% (inactive). For CN(C)C(CNC(=O)c1cc(Br)c(Br)s1)c1ccco1 (configuration not stated), the activation was 0.51% (inactive). With COc1ccccc1-c1nc(C(F)(F)F)c(OC)o1 the activation was 0.69% (inactive). In the case of O=c1[nH]cnc2c1c(-c1ccccc1)cn2-c1ccc(F)cc1, the activation is reported as 8.36% (active). In the case of CC1(Cc2cccc(C#N)c2)C(=O)Nc2ccc(-c3cccc(C(F)(F)F)c3)cc21 (configuration not stated), the activation is reported as 11.2% (active). For COc1ccc(C(C)(O)c2nc(-c3ccc(C)c(C)c3)cs2)cc1 (configuration not stated), the activation was 0.79% (inactive). In the case of O=C(COc1ccc(Cl)cc1Cl)NCCCNC(=O)c1cnccn1, the activation is reported as 7.84% (active). With O=[N+]([O-])/C=C/c1ccc2c(ccn2Cc2ccccc2)c1 the activation was 15.3% (active). For Fc1c(F)c(C(F)(F)F)c(F)c(F)c1N1CCN(c2ccc3nnc(C(F)(F)F)n3n2)CC1, the activation was -0.98% (inactive). In the case of CC1=C(C(=O)N2CCOCC2)CC(CC(=O)NCc2cccc3ccccc23)C(=O)N1CCC1=CCCCC1 (configuration not stated), the activation is reported as -1.16% (inactive). With O=S(=O)(Nc1ccc2nc(-c3ccco3)[nH]c2c1)c1ccccc1 the activation was 2.98% (inactive). With C/C(Cc1ccccc1)=N\NC(=O)CNC(=O)c1ccc2c(c1)OCCO2 the activation was -1.21% (inactive). For Cc1ccc2nsnc2c1NC(=O)c1ccccc1[N+](=O)[O-], the activation was 3.24% (inactive). For CC(C)(C)c1ccc(C(=O)NCc2ccco2)cc1, the activation was 8.75% (active). In the case of CCC(=O)NC(=Nc1nc2ccccc2s1)NC(=O)CC, the activation is reported as 8.95% (active). For CCOC(=O)C1Cn2c(nc3c(c2=O)C(C)(CC)Cc2ccccc2-3)S1 (configuration not stated), the activation was 1.17% (inactive). In the case of NC(c1csc(NC(=O)Nc2ccccc2Oc2ccccc2)n1)c1ccccc1Cl (configuration not stated), the activation is reported as -1.81% (inactive). With CC(C)Oc1ccc(C(CC(=O)N2CCOCC2)C(C)C)cc1 (configuration not stated) the activation was 2.86% (inactive). With Cc1ccc(CNC(=O)Nc2nnc([C@H]3C[C@H](O)[C@@H](CO)O3)s2)cc1 the activation was 0.3% (inactive). In the case of CC12C(=O)N(c3ccccc3)C(=O)C1C(c1ccccc1)N1CCCN12 (configuration not stated), the activation is reported as -0.94% (inactive). For COc1ccc(CCNS(=O)(=O)c2cc3c(cc2C)NC(=O)CO3)cc1OC, the activation was -0.37% (inactive). For CSc1nsc(SCC(=O)Nc2cc(C(=O)O)ccc2C)n1, the activation was 0.88% (inactive). With c1ccc(-c2c[nH]c(-c3ccccc3)c2)cc1 the activation was 1.7% (inactive). In the case of COC(=O)[C@]1(Cc2ccccc2)N[C@H](CN(C)S(=O)(=O)c2ccc(OC(F)(F)F)cc2)[C@@H]2C(=O)N(Cc3ccccc3)C(=O)[C@@H]21, the activation is reported as -3.69% (inactive). For CC(=O)Oc1ccc(OC(C)=O)c2c1C1C=CC2CC1, the activation was 0.61% (inactive). In the case of Cc1ccc(C2Nc3cccc4cccc(c34)N2)cc1, the activation is reported as 14.9% (active). For COc1ccccc1CNC(=O)c1ccc(N(C)S(=O)(=O)c2ccc(C)cc2)cc1, the activation was 0.45% (inactive). In the case of Cc1ccc(C(=O)NNc2ncnc3ccccc23)cc1, the activation is reported as 7.73% (active). For O=C(CN(c1cc(C(F)(F)F)ccc1Cl)S(=O)(=O)c1ccccc1)NCc1cccnc1, the activation was 8.32% (active). With CC(C)(C)NC(=O)NCc1ccco1 the activation was 0.33% (inactive). For CCSC1(SCC)N=C(N)C2(C#N)C(c3ccccc3)NC(C)=CC12C#N (configuration not stated), the activation was -1.4% (inactive). In the case of O=C(CCC(=O)Nc1ccccc1)N/N=C/c1ccccc1F, the activation is reported as 0.15% (inactive). In the case of COc1cccc(CNc2nc(NCc3cccs3)nc3ccsc23)c1, the activation is reported as -1.3% (inactive). With CCOc1ccc(NC(=O)CN(C)C(=O)COc2cccc(CC)c2)cc1OCC the activation was 0.68% (inactive). In the case of CN(C)c1ccc(NC(=S)N(CCc2ccccc2)C2CC(=O)N(c3c(Cl)cccc3Cl)C2=O)cc1 (configuration not stated), the activation is reported as 0.24% (inactive). In the case of Cc1cc(C)nc(S/C=C/C(=O)c2ccccc2)n1, the activation is reported as 14.6% (active). With Cc1ccc(-c2ccc(CN3C(C(C)C)C(=O)N(Cc4cn(CCC5OCCO5)nn4)CCS3(=O)=O)cc2)cc1 (configuration not stated) the activation was -0.96% (inactive). In the case of Cc1ccc(C2NC(=S)NC3=C2N2CCC3CC2)cc1 (configuration not stated), the activation is reported as 1.46% (inactive). With Cc1ccc(Sc2cc(C(=O)c3ccccc3C(=O)O)ccc2[N+](=O)[O-])cc1 the activation was 0.3% (inactive). With COc1cc(C#Cc2ccc3cc(CCCO)oc(=O)c3c2)cc(OC)c1 the activation was 7.61% (active). For CC1CCc2sc3nc(N4CCN(CCO)CC4)n4ncnc4c3c2C1 (configuration not stated), the activation was 7.88% (active). With CC12CCC(=O)C=C1CCC1C2C(O)CC2(C)C1CCC2(O)C(O)CO (configuration not stated) the activation was 0.74% (inactive). With Oc1cccc2cc(-c3ccncc3)cnc12 the activation was 2.66% (inactive). In the case of COc1cccc(CNS(=O)(=O)c2cc3c(cc2C)n(C)c(=O)c(=O)n3C)c1, the activation is reported as -0.74% (inactive). With O=C1[C@H]2[C@@H](c3ccc(C(F)(F)F)cc3)N[C@]3(CCCN(Cc4ccc(Cl)cc4)C3=O)[C@H]2C(=O)N1Cc1ccccc1 the activation was -7.53% (inactive). For COc1ccc(CN2CCCC(C(=O)c3ccc(Cl)cc3)C2)cc1Cn1cncn1 (configuration not stated), the activation was 1.04% (inactive). For CC1(Oc2ccccc2-c2ccno2)CCN(Cc2ccc(-c3ccccc3)o2)C1 (configuration not stated), the activation was 1.3% (inactive). In the case of CCOc1cc(CNCc2ccccn2)ccc1OCC(=O)NC(C)(C)C, the activation is reported as -1.18% (inactive). With CCOc1ccc(CCNC(=O)C2CCN(c3ccc(N4CCOCC4)nn3)CC2)cc1OCC the activation was 2.52% (inactive). For Cc1onc(-c2c(F)cccc2Cl)c1C(=O)OCC(=O)N1C(C)CCCC1C (configuration not stated), the activation was 0.34% (inactive). For COc1ccc(OCc2cc(C(=O)NCC3(C)COC3)no2)c(Cl)c1, the activation was 4.24% (inactive). For Cc1ccc(-n2c(C)cc(/C=C(\C#N)C(=O)NCC3CCCO3)c2C)cc1 (configuration not stated), the activation was 8.72% (active). With CN1C(=O)/C(=C\c2cc(Br)cs2)c2ccccc21 the activation was 9.69% (active). For O=C(Nc1ccc2c(c1)OCCO2)c1cnccn1, the activation was 7.89% (active). For CSc1nc2c(c(=O)[nH]1)C(c1cccc(Cl)c1Cl)CC(=O)N2 (configuration not stated), the activation was -1.23% (inactive). With CCC(c1nnnn1Cc1ccccc1)N(Cc1cc2cc(OC)ccc2[nH]c1=O)CC1CCCO1 (configuration not stated) the activation was 5.86% (inactive). For C[C@@]12C(=O)N(c3cccc(Br)c3)C(=O)N1[C@H](c1ccc(Cl)cc1)[C@@H]1C(=O)N(C3CCCCC3)C(=O)[C@@H]12, the activation was 7.88% (active). In the case of Cc1c(Br)c([N+](=O)[O-])nn1C(C)C(=O)Nc1nccs1 (configuration not stated), the activation is reported as 1.64% (inactive). In the case of Cc1cccn2c(=O)c3cc(C(=O)NC4CCCCC4)sc3nc12, the activation is reported as 2% (inactive). For CCOc1ccc(Nc2oc(Cc3ccccc3)nc2C#N)cc1, the activation was 7.76% (active). For Cc1ccc(N=C2SCCCN2C(=O)c2cccc(N3C(=O)CCC3=O)c2)cc1Cl, the activation was -0.64% (inactive). For COc1cc(Cn2c3ccc(NC(=O)CC(C)c4ccccc4)cc3c(=O)n2C)ccc1F (configuration not stated), the activation was -0.13% (inactive). For Cc1ccc(S(=O)(=O)N(C)c2nc3ccccc3n3c(C(C)C)nnc23)cc1, the activation was 5.84% (inactive). With Cc1noc(C)c1NC(=O)Nc1ccc2c(c1)C(=O)N([C@H](C)CO)C[C@H](C)[C@@H](CN(C)S(=O)(=O)c1cn(C)cn1)O2 the activation was 0.14% (inactive). With Cc1ccc(C2C(C#N)C(C#N)N3CCCN23)cc1 (configuration not stated) the activation was 3.84% (inactive). In the case of Cc1ccc(CC2(C)C(=O)Nc3ccc(OC(F)(F)F)cc32)cc1 (configuration not stated), the activation is reported as -1% (inactive). For CCOC(=O)c1[nH]c2ccc(C)cc2c1N=C(C)N(C)C, the activation was 2.12% (inactive). In the case of CN1CCCc2cc(C#N)c(=O)[nH]c21, the activation is reported as -0.22% (inactive). In the case of O=C1COc2c1ccc(O)c2O, the activation is reported as 1.71% (inactive). For COc1cccc(OC)c1C(=O)Nc1ccc(Cc2ccncc2)cc1, the activation was 3.03% (inactive). With O=C(COc1ccc2ccc(=O)oc2c1)NCC(O)c1ccccc1 (configuration not stated) the activation was 1.75% (inactive). In the case of O=C(N/N=C/c1ccco1)c1ccc(NC(=O)C2CC2)cc1, the activation is reported as 1.23% (inactive). With COCCC(=O)Nc1ccc2c(c1)CN(C(=O)CCOC)CC2 the activation was 0.49% (inactive). For CN(C(=O)c1cc2c(=O)n3ccccc3nc2s1)C1CCCCC1, the activation was 8.38% (active). For COc1cc(NC(=S)NCCSc2ccc(C)cc2)cc(OC)c1, the activation was 0.45% (inactive). For O=C(CC1C(=O)NCCN1C(=O)c1ccc([N+](=O)[O-])cc1)Nc1cccc(Cl)c1 (configuration not stated), the activation was 0.62% (inactive). For Cc1ccsc1C(=O)NCCc1ccco1, the activation was 2.23% (inactive).
